Target: TRIM23
Assay: pooled miR-30 sensor sort-seq; sequence = guide strand
Settings: shRNA
Further: reference of the scale not given here.

Sequence | sensor-assay potency score (higher = more potent)
TTAATTTGTGTTTTCCACCTAC | 0.335
TAAGCTCGAATACATGACCGGG | -0.886
ATCAACAACACTTAGAGCCATT | -1.25
TAGTAGTTTTTCCAGCACCATC | -1.64
TTTTGGTCCAATGTGAACTCGA | 0.0711
TAAAATTGATGCTCGGATCTGA | 0.781

Target: TRIM25
Assay: as above
Settings: shRNA

Sequence | sensor-assay potency score (higher = more potent)
TTGAGTTCGGATGTGAGCTGGT | 0.643
TAAATCCACTAACTGTTCCGGG | -0.339
TTGTGCTGGGAACATTTGCGGC | -1.66
TTTAATGTAATACTCCAGGAGC | -0.733
TTTATCTTCCTTGTCGAGGTGG | 0.408
TAAATGGTGTCAAACTTGCTGT | -0.555
TTGTTGTAGCTGCTCCACCTTT | -0.889
TTGAGAGATGTTGAGTTCGGAT | -0.803
TATAGCACTCTGACAGAGCCAC | -0.415
TTGTTTTAAATCCACTAACTGT | -0.521
TTTCCGTGTATTCTTGTTGTAG | -0.308
TTGAGGTCTATGGTGCTCTGGT | -0.448

Target: TRIM2
Assay: as above
Settings: shRNA

Sequence | sensor-assay potency score (higher = more potent)
TATTGCTATTTACAGCTGCAAA | -1.54
TTAATTGAAAGTTTCATTGTAG | 0.799
TTTCATTGTAGACTAAAGCATC | -0.921
TTCCATTTGTAGATGCAGCTAC | 0.668
TTTTTGTCTTAAATTTCCCATC | -1.5
TAGAGTCTCAGAGACAGGGTAA | -0.389
TTGAATCCACTGCTACACCTGT | -0.182
TTCCATTTGAATCCACTGCTAC | -0.305
ATCACTTTCAGCTTAAACGGGC | -0.591
TAAAATTCCATCACATTCCCAT | 0.363
TTTCCAGTGCTGTACATGCTTG | -1.12
TTGTCTTAAATTTCCCATCGGA | 0.291

Target: TRIM38
Assay: as above
Settings: shRNA

Sequence | sensor-assay potency score (higher = more potent)
TACGTCTTCAACAAGAGCTGTG | -0.0393
TTAGTTATTCGCATTGCTGTGG | 0.226
TTCACATCGAAGTAAAGCTTGG | -0.536
TTCTTGATCCGTCTCTTTGAGG | -1.24
TAAACCTGGAAATAGGGCCGGA | -0.714
TTTCCATTTAGTTATTCGCATT | -1.66
TTAACATTTTCTTCACATCGAA | -0.794
TAACATTTTCTTCACATCGAAG | -1.18
TTTCTTTTTGCACAGCCTGAGG | -1.54
TTTTGTCACAGCTTTCTGGAGC | -0.543

From the OligoGym collection
